# Measured values from article PMC5540273 (PLoS ONE, 2017).
# Legend:
# [1] = test system: EPHA7
# [2] = test system: EPHA8
# [3] = test system: EPHB2
# [4] = test system: T1, ERK1
# T1 construct: gene MAPK3
# [5] = test system: T2, ERK5
# T2 construct: gene MAPK7
# [6] = test system: T3, ERK8
# T3 construct: gene MAPK15
# [7] = test system: ERN1
# 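Also: kd values determined as follow-up on hits from a single-replicate KINOMEscan panel screen.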
structure (smiles),measurement,setting,value
Cn1ccc2ncnc(Nc3ccc(Oc4cccc(Cl)c4)c(Cl)c3)c21,Kd,[1],> 10 µM
same,Kd,[2],> 10 µM
Cc1ccc(O)cc1Nc1cc(C(F)(F)F)nc2ccc(-c3ccncc3)cc12 [GW630823],Kd,[1],> 10 µM
Nc1n[nH]c2nnc(-c3ccccc3)cc12 [SB-517389],Kd,[3],> 10 µM
CC(C)(C)OC(=O)NC1CCCN(c2cc(-c3ccc4c(N)n[nH]c4c3)nc(N)n2)C1 (centres unmarked) [GSK2286096],Kd,[3],> 10 µM
O=C(Nc1ccccc1F)NC1CCN(c2ccnc(Nc3ccc(F)cc3)n2)C1 (centres unmarked) [GSK1379722],Kd,[4],> 10 µM
Nc1nc(-c2ccc3c(N)n[nH]c3c2)cc(N2CCC[C@@H](C(=O)Nc3ccccc3)C2)n1.O=C(O)C(F)(F)F.O=C(O)C(F)(F)F [GSK2288359],Kd,[4],5.3 µM
Cc1ccc(NC(=O)c2cccc(C#N)c2)cc1-c1ccc(C(=O)Nc2ccncc2)cc1 [GSK1398463],Kd,[5],> 10 µM
Cc1ccc(C)c(NC(=O)NCCNc2ccnc(Nc3ccc(F)cc3)n2)c1 [GSK1379878],Kd,[5],> 10 µM
c1ccc(-c2ccc3c(-c4ccnc(Nc5ccc6c(c5)OCCO6)n4)cnn3n2)cc1 [GW818941],Kd,[6],0.67 µM
O=C(Nc1ccccc1)Nc1ccc(Oc2ccc3nccn3n2)cc1,Kd,[7],> 10 µM
